{"source": "PubChem BioAssay AID588397", "about": "(National Center for Advancing Translational Sciences (NCATS), 2011)", "note": "Several values for one entry are separate records, joined by “and”; a condition that tells them apart may be missing. Identical values can stand only once. Out of some 1,300 compounds screened, about 1,000 (77%) were called active. Inconclusive results (about 7%) are left out. Calls come from the whole dose curve; as a rule, active = well fitted inhibition curve with a large enough effect; inconclusive = small, poorly fitted or top-dose-only effect; inactive = no such curve, though single readings can be large or run the other way. The set was probably picked from earlier hits. This is one part of the list. Potency is the fitted concentration of half-maximal effect.", "data": [{"assay": "qHTS of small molecules that selectively kill Giardia lamblia: Hit Validation;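 note: viability measured as ATP content by luminescence so killing lowers signal; nearly all actives have a fitted effect of over 65% in size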.", "conditions": "Giardia lamblia trophozoite viability, dose-response; series mostly up to 38.3 µM", "summary_of_the_method": "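Luminescent ATP signal served as the viability read-out, measured 15-30 min after adding ATP detection reagent to trophozoites that had been incubated with compounds for 48 hrs at 37 deg C anaerobically at 100 cells/well.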", "values": [{"smiles": "O=C(/C=C/c1cccnc1)/C=C/c1cccnc1", "Potency": "18.3 µM (active)"}, {"smiles": "CC(=O)c1cc(N2CCOCC2)ccc1[N+](=O)[O-]", "Potency": "1.83 µM (active)"}, {"smiles": "CN(C)c1ccc(C2Nc3cccc4cccc(c34)N2)cc1", "Potency": "3.65 µM (active)"}, {"smiles": "CCn1cc(C(=O)NCCC(C)C)c(=O)c2cc(F)c(N3CCN(C(=O)c4ccco4)CC3)cc21", "Potency": "inactive"}, {"smiles": "NC(=O)c1ccsc1NC(=O)c1ccc([N+](=O)[O-])o1", "Potency": "1.3 µM (active)"}, {"smiles": "O=C(Cc1cccs1)N/N=C\\c1ccc([N+](=O)[O-])s1", "Potency": "2.9 µM (active)"}, {"smiles": "COC(=O)Nc1nc2ccc(SC(C)C)cc2[nH]1", "Potency": "0.365 µM (active)"}, {"smiles": "COc1ccc(NC(=O)C(c2ccc(Cl)cc2)C(C)C)cn1", "note": "(stereo not drawn)", "Potency": "inactive"}, {"smiles": "Cc1cccc(NC(=O)c2ccc([N+](=O)[O-])o2)c1", "Potency": "0.729 µM (active)"}, {"smiles": "O=C(COc1cccnc1[N+](=O)[O-])NCc1ccco1", "Potency": "6.5 µM (active)"}, {"smiles": "Cc1cc(NC(=O)c2ccc3c(c2)OCCO3)no1", "Potency": "1.16 µM (active)"}, {"smiles": "O=C(Nc1ncc([N+](=O)[O-])s1)C1COc2ccccc2O1", "note": "(stereo not drawn)", "Potency": "0.29 µM (active)"}, {"smiles": "CCN1CCN(c2ccc(NC(=O)c3ccc([N+](=O)[O-])o3)cc2Cl)CC1", "Potency": "0.729 µM (active)"}, {"smiles": "CC(C)C(=O)N1CCN(c2ccccc2NC(=O)c2ccc([N+](=O)[O-])o2)CC1", "Potency": "1.16 µM (active)"}, {"smiles": "Cn1cc([N+](=O)[O-])c(C(=O)Nc2sc3c(c2C#N)CCC3)n1", "Potency": "2.31 µM (active)"}, {"smiles": "CCc1cccc(N=c2c([N+](=O)[O-])nn(-c3ccc(Cl)cc3)n2O)c1", "Potency": "1.45 µM (active)"}, {"smiles": "O=C(Nc1ccccc1N1CCN(C(=O)c2ccccc2)CC1)c1ccc([N+](=O)[O-])o1", "Potency": "0.818 µM (active)"}, {"smiles": "CC(=O)O[C@]1(C(C)=O)CCC2C3CCC4=C/C(=N/OCC(=O)O)CC[C@]4(C)C3CC[C@@]21C", "note": "(stereo partly drawn)", "Potency": "inactive"}, {"smiles": "O=[N+]([O-])c1ccc(NCc2ccccc2N2CCC(CO)CC2)nc1", "Potency": "1.45 µM (active)"}, {"smiles": "O=C(CNc1ccccc1)N/N=C/c1ccc([N+](=O)[O-])o1", "Potency": "1.03 µM (active)"}, {"smiles": "CCOc1ccccc1NS(=O)(=O)c1c[nH]c(C(=O)OC)c1", "Potency": "inactive"}, {"smiles": "N#Cc1c(N2CCN(c3ccc([N+](=O)[O-])cc3)CC2)[n+](=O)c2ccc(Cl)cc2n1[O-]", "Potency": "1.3 µM (active)"}, {"smiles": "CCN(CC)CCCC(C)Nc1cc(/C=C/c2ccccc2Cl)nc2cc(Cl)ccc12", "note": "(stereo not drawn)", "Potency": "3.26 µM (active)"}, {"smiles": "CCCCc1cc(=O)oc2c(C)c(OCC(=O)NCc3ccccn3)ccc12", "Potency": "inactive"}, {"smiles": "O=[N+]([O-])c1cc(S(=O)(=O)Nc2cccc(Cl)c2)ccc1N/N=C/c1ccc(N2CCOCC2)cc1", "Potency": "6.5 µM (active)"}, {"smiles": "Cc1ccc2nc(NC(=O)C3CCCN(S(=O)(=O)c4cnc[nH]4)C3)sc2c1", "note": "(stereo not drawn)", "Potency": "inactive"}, {"smiles": "Cc1ccc(OCC(=O)c2cc(C)n(-c3ccccc3)c2C)c([N+](=O)[O-])n1", "Potency": "0.516 µM (active)"}, {"smiles": "Cc1nn2c3cc(N4CCOCC4)ccc3nc2c2ccccc12", "Potency": "1.03 µM (active)"}, {"smiles": "CCCOC(=O)/C(=C\\c1ccc([N+](=O)[O-])o1)NC(=O)c1ccccc1", "Potency": "0.729 µM (active)"}, {"smiles": "O=C(Nc1cccc2ccccc12)c1ccc([N+](=O)[O-])o1", "Potency": "1.03 µM (active)"}, {"smiles": "O=C(/C=C/c1ccc([N+](=O)[O-])s1)N1CCCC1", "Potency": "1.83 µM (active)"}, {"smiles": "COC(=O)c1ccc(Nc2ccc3nonc3c2[N+](=O)[O-])cc1", "Potency": "2.05 µM (active)"}, {"smiles": "O=C(CN(C1CCCCC1)S(=O)(=O)c1ccc(F)cc1)NCC1CCCO1", "note": "(stereo not drawn)", "Potency": "1.63 µM (active)"}, {"smiles": "O=C(Nc1nc2c(F)cc(F)cc2s1)c1ccc([N+](=O)[O-])o1", "Potency": "1.16 µM (active)"}, {"smiles": "Cc1ccc(S(=O)(=O)N2[C@@H](c3ccc(F)cc3)C(C(=O)O)=CC[C@H]2c2ccc3c(c2)OCO3)cc1", "Potency": "inactive"}, {"smiles": "O=C1c2ccccc2C(=O)C1c1ccncc1", "Potency": "7.29 µM (active)"}, {"smiles": "CS(=O)(=O)N1CCN(c2ccccc2NC(=O)c2ccc([N+](=O)[O-])o2)CC1", "Potency": "1.3 µM (active)"}, {"smiles": "O=[N+]([O-])c1nn(-c2ccc3c(c2)OCCO3)n(O)c1=NCc1ccc(F)cc1", "Potency": "4.6 µM (active)"}, {"smiles": "O=[N+]([O-])c1ccc(/C=N/Nc2nc(N3CCCC3)nc(N3CCCC3)n2)o1", "Potency": "2.05 µM (active)"}, {"smiles": "Cc1c(Br)c([N+](=O)[O-])nn1C(C)C(=O)Nc1ccc2c(c1)OCO2", "note": "(stereo not drawn)", "Potency": "1.16 µM (active)"}, {"smiles": "O=C(Nc1ncc([N+](=O)[O-])s1)c1cccs1", "Potency": "460 nM (active) and 729 nM (active)"}, {"smiles": "COc1ccc(Cc2noc(CN(C)Cc3ccc(-n4cccn4)cc3)n2)cc1OC", "Potency": "inactive"}, {"smiles": "Cc1ccc(NC(=O)c2ccc([N+](=O)[O-])o2)cc1C", "Potency": "0.46 µM (active)"}, {"smiles": "COC(=O)c1ccc2cc(OC)cc([N+](=O)[O-])c2n1", "Potency": "5.79 µM (active)"}, {"smiles": "c1ccc2nc3c(cc2c1)CCCC3", "Potency": "10.3 µM (active)"}, {"smiles": "O=C(COc1cccnc1[N+](=O)[O-])Nc1ccc2c(c1)OCO2", "Potency": "5.16 µM (active)"}, {"smiles": "O=C(c1ccc([N+](=O)[O-])o1)N1CCN(Cc2ccccc2)CC1", "Potency": "6.5 µM (active)"}, {"smiles": "O=[N+]([O-])c1nn(-c2ccccc2)[n+]([O-])c1N1CCN(c2ccccc2)CC1", "Potency": "1.3 µM (active)"}, {"smiles": "Cn1nc(-c2cccnc2)nc2c(=O)n(C)c(=O)nc1-2", "Potency": "4.1 µM (active)"}, {"smiles": "CC[C@]1(C(=O)OC)[C@H]2C(=O)N(C)C(=O)[C@H]2[C@H]2CN(C)C(=NC)N21", "Potency": "inactive"}, {"smiles": "CCOC(=O)N=Nc1c2ccccc2c2nc3no[nH]c3nc12", "Potency": "0.365 µM (active)"}, {"smiles": "CCC(=O)N1CCN(c2ccc(Cl)cc2NC(=O)c2ccc([N+](=O)[O-])o2)CC1", "Potency": "1.16 µM (active)"}, {"smiles": "CC(=O)Nc1ccc(/C=C/c2noc(-c3ccccc3O)n2)cc1", "Potency": "inactive"}, {"smiles": "O=[N+]([O-])C(/C=C(/Cl)[N+](=O)[O-])=C(N1CCCCC1)N1CCCCC1", "Potency": "1.16 µM (active)"}, {"smiles": "CCCCC12CN3CC(C)(CN(C1)C3c1ccc([N+](=O)[O-])o1)C2=O", "note": "(stereo not drawn)", "Potency": "2.05 µM (active)"}, {"smiles": "COC(=O)c1ccc(Cn2cc(C(F)(F)F)cc([N+](=O)[O-])c2=O)cc1", "Potency": "4.1 µM (active)"}, {"smiles": "Cc1cc(Nc2ccccc2)c2c([N+](=O)[O-])ccc(C)c2n1", "Potency": "0.259 µM (active)"}, {"smiles": "CCn1c(=O)n(CC)c2cc(N)ccc21", "Potency": "inactive"}, {"smiles": "CCCn1c(NC(=O)c2ccc([N+](=O)[O-])o2)nc2ccccc21", "Potency": "1.3 µM (active)"}, {"smiles": "NC(=O)C1CCN(c2ncccc2[N+](=O)[O-])CC1", "Potency": "1.16 µM (active)"}, {"smiles": "Nc1ncnc2c1ncn2C1O[C@H](CO)[C@@H](O)[C@@H]1O", "note": "(stereo partly drawn)", "Potency": "0.818 µM (active)"}, {"smiles": "O=[N+]([O-])c1ncccc1Oc1nc(-c2cccnc2)nc2ccccc12", "Potency": "2.05 µM (active)"}, {"smiles": "O=C(Oc1cccc2c(O)cccc12)c1ccccc1Cl", "Potency": "inactive"}, {"smiles": "O=[N+]([O-])C(/C=C(\\Cl)[N+](=O)[O-])=C(N1CCCCC1)N1CCCCC1", "Potency": "0.516 µM (active)"}, {"smiles": "O=[N+]([O-])c1cc2cccnc2c2ncccc12", "Potency": "1.83 µM (active)"}, {"smiles": "COc1cc(C(=O)/C=C/c2cccnc2)c([N+](=O)[O-])cc1OC", "Potency": "4.6 µM (active)"}, {"smiles": "Cc1ccc(-c2csc(NC(=O)c3ccc([N+](=O)[O-])o3)n2)cc1", "Potency": "1.63 µM (active)"}, {"smiles": "CC(=O)OCc1c(COC(C)=O)[n+](=O)c2ccccc2n1[O-]", "Potency": "5.79 µM (active)"}, {"smiles": "Cc1cc(NC(=O)c2ccc(C(C)(C)C)cc2)no1", "Potency": "6.5 µM (active)"}, {"smiles": "CC(=O)N1CCN(c2ccc(NC(=O)c3ccc([N+](=O)[O-])o3)cc2Cl)CC1", "Potency": "1.45 µM (active)"}, {"smiles": "CN(C)CCCN(C(=O)c1cc2cc([N+](=O)[O-])ccc2s1)c1nc2cc3c(cc2s1)OCCO3", "Potency": "1.63 µM (active)"}, {"smiles": "O=[N+]([O-])c1nn(-c2ccc3c(c2)OCCO3)n(O)c1=NCCC1=CCCCC1", "Potency": "1.63 µM (active)"}, {"smiles": "CC1S/C(=C(\\C#N)C(N)=O)N(c2ccc(F)cc2)C1=O", "note": "(stereo not drawn)", "Potency": "inactive"}, {"smiles": "O=C(O)c1cc(Cl)c(Cl)cc1C(=O)N1CCCC1", "Potency": "inactive"}, {"smiles": "COC(=O)Nc1nc2ccc(C(=O)c3cccs3)cc2[nH]1", "Potency": "0.23 µM (active)"}, {"smiles": "CCc1ccc(C(=O)/C=C/c2ccc([N+](=O)[O-])o2)cc1", "Potency": "1.3 µM (active)"}, {"smiles": "CN1CCN(C(=O)/C=C/c2ccc([N+](=O)[O-])o2)CC1", "Potency": "0.818 µM (active)"}, {"smiles": "O=C(O)c1ccc(NC(=O)c2cc3ccccc3o2)cc1", "Potency": "6.5 µM (active)"}, {"smiles": "CCOC(=O)N1CCN(C(=O)c2cc(-c3ccc(OCC)cc3)nc3ccccc23)CC1", "Potency": "2.9 µM (active)"}, {"smiles": "O=[N+]([O-])c1ccccc1S(=O)(=O)Oc1ccccc1/C=N/n1cnnc1", "Potency": "2.05 µM (active)"}, {"smiles": "Cc1ccc(-c2nc(-c3ccccc3)no2)c(Cl)c1", "Potency": "1.63 µM (active)"}, {"smiles": "NC(=O)C1CCN(c2cc(Cl)ccc2[N+](=O)[O-])CC1", "Potency": "8.18 µM (active)"}, {"smiles": "O=C(NC1CCS(=O)(=O)C1)c1ccc(N2CCCCC2)c([N+](=O)[O-])c1", "note": "(stereo not drawn)", "Potency": "2.31 µM (active)"}, {"smiles": "CCOc1ccc2nc(NC(=O)c3c([N+](=O)[O-])cnn3CC)sc2c1", "Potency": "1.83 µM (active)"}, {"smiles": "Cc1ccc(NC(=O)COc2cccnc2[N+](=O)[O-])cc1S(=O)(=O)N1CCCCC1", "Potency": "4.1 µM (active)"}, {"smiles": "O=C(N/N=C/c1ccc([N+](=O)[O-])o1)C1CC1", "Potency": "1.16 µM (active)"}, {"smiles": "O=C(Cc1ccc(-n2c(=O)c3sccc3n(CC(=O)Nc3ccccc3)c2=O)cc1)NCc1ccco1", "Potency": "inactive"}, {"smiles": "COc1cccc(-c2cc3nc4c(c(NCC(C)(C)CN(C)C)n3n2)CCCC4)c1", "Potency": "0.579 µM (active)"}, {"smiles": "CC(C)CC(=O)Nc1ncc([N+](=O)[O-])s1", "Potency": "0.206 µM (active)"}, {"smiles": "COc1cccc(/C=C2\\Oc3ccc(O)cc3C2=O)c1O", "Potency": "3.26 µM (active)"}, {"smiles": "NC(=O)CCCn1c(C(=O)c2ccc(Cl)cc2)c2ccc([N+](=O)[O-])cc2[n+]1[O-]", "Potency": "1.16 µM (active)"}, {"smiles": "O=C(CN1CCN(c2ccccc2)CC1)Nc1scc2c1c(=O)oc1ccccc12", "Potency": "inactive"}, {"smiles": "O=C(Nc1ccc2c(c1)nc1n2CCSC1)c1ccco1", "Potency": "4.6 µM (active)"}]}]}
